Experiment [1] concerns the target Nuclear receptor coactivator 3 (Homo sapiens) (UniProt Q9Y6Q9). The experiment in a line: NCOA3 GAL4-fusion reporter inhibition – cell-based, luminescence, quadruplicate, confirmation (AID 588792;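 active = mean inhibition over 43.08%, the solvent-only control mean plus 3 SD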;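 also: 0% = DMSO treated cells and 100% = gossypol at 36 µM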). The conditions noted are these: HEK293 GAL4-SRC3 luciferase reporter, at 3.6 µM, hits give high values. For orientation: A reporter such as luciferase makes a cellular process visible.

Experiment [2] has as its system transactivating tegument protein VP16 (Human herpesvirus 1), Gal4-VP16 luciferase reporter. The experiment in a line: repression of VP16-driven luciferase reporter – cell-based, luminescence, high throughput, counter-screen for SRC3 inhibitor project (AID 588794). The conditions noted are these: mammalian cells, at 3.6 µM, hits give high values.

One may read the inhibition as the drop in the measured response relative to a control, in per cent.

A number with no mark means an inactive call. The source made the active and inactive calls. Rule as the data show it, unless noted: active = inhibition above about 30%; inactive = the rest.

Chain of Nuclear receptor coactivator 3 (Homo sapiens) (Q9Y6Q9 whole entry, looked up, the tested form may be a part): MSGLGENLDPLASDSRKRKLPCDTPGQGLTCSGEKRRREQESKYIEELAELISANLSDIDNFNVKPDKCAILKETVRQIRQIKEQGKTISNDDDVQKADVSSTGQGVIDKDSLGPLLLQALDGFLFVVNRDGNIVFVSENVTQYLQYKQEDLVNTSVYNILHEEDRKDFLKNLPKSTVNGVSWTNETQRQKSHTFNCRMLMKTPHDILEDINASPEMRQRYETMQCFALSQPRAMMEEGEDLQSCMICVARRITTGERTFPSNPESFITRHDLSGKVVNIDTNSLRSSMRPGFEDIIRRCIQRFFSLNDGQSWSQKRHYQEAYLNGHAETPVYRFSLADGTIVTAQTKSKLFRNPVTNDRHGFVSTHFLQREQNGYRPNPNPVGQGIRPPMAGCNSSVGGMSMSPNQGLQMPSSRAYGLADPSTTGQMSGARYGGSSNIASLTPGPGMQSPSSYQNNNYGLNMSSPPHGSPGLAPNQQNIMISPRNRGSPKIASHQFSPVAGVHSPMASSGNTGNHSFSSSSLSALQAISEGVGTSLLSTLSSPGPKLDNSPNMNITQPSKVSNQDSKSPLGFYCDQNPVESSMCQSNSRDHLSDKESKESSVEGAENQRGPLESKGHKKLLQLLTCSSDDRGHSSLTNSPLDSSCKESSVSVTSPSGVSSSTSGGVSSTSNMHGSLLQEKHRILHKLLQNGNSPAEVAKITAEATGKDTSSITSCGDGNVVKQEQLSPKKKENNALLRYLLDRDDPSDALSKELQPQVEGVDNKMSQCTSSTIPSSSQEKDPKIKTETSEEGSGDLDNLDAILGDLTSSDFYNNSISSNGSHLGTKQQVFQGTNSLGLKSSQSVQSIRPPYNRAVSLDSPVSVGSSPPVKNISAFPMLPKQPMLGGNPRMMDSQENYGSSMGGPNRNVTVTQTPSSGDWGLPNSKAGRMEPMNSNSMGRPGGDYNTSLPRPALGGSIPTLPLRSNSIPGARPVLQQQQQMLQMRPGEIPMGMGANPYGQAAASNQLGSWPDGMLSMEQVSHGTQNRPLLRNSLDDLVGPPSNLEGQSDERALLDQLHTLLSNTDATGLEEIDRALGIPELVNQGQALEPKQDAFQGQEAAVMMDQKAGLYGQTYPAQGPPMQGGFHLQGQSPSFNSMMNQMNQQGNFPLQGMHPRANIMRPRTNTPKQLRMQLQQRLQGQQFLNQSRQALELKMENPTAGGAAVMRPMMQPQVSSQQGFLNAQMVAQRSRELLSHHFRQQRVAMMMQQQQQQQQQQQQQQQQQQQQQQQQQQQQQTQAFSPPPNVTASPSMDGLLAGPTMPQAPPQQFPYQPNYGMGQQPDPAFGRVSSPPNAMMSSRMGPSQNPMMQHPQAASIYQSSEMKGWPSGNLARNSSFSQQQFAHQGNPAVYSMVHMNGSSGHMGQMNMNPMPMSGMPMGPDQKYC

As to `CCOC(=O)c1c(-c2ccccc2)oc2ccc(O)c(CN3CCOCC3)c12`, the inhibition in experiment [1] was -5.57%; in experiment [2], 4.57%.

For the compound `O=C(CCSc1ccc(Cl)cc1)N1CCN(c2ccc(O)cc2)CC1`, the inhibition in experiment [1] was 3.85%; in experiment [2] it was 28%.

`COc1ccc(C(CNC(=O)C(C)(C)Oc2ccc(Cl)cc2)N2CCCCC2)cc1` (stereo not given): the inhibition was 11.2% in experiment [1] and 2.63% in experiment [2].

As to `COCCNC(=O)c1cc(-c2ccccn2)nc2ccc(S(=O)(=O)N3CCC(C)CC3)cc12`, the figures for the inhibition in experiment [1] and in experiment [2] were 30.4% and 0.64%, respectively.

With `Cc1ccc(S(=O)(=O)C(C#N)c2nc3ccccc3nc2N2CCN(C)CC2)cc1` (stereo not given), the inhibition was 19.1% in experiment [1] and -2.04% in experiment [2].

For `CC(=O)c1ccc(N2CCN(C(=O)c3nn(Cc4ccccc4)c(=O)c4ccccc34)CC2)cc1`, the inhibition in experiment [1] is 13.9%; in experiment [2], -1.19%.

For `COC(=O)c1ccc2c(c1)C(C)(C)C(/C=C/c1ccccc1O)=[N+]2C`, the inhibition in experiment [1] was 58.6% (active); in experiment [2], 43.5% (active).

For the compound `Brc1ccc2ncc3ccccc3c2c1`, the inhibition in experiment [1] was 40.2%; in experiment [2], 19.1%.

Turning to `COc1ccc(N2CCN(c3nc(NCCc4ccc(OC)c(OC)c4)nc(OC)n3)CC2)cc1`, the inhibition in experiment [1] was 6.14%; in experiment [2] it was 1.14%.

`CCCN1C(=O)c2ccccc2NC1c1ccc(Cl)c(Cl)c1` (stereo not given): the results for the inhibition in experiment [1] and in experiment [2] were 17.8% and 22.1%, respectively.

On to `CCCn1c(N)c(C(=O)CSc2ncc(C(F)(F)F)cc2Cl)c(=O)[nH]c1=O`, for which the inhibition is 14.6% in experiment [1] and -5.96% in experiment [2].

Regarding `Cc1[nH]nc(-c2ccc(O)cc2O)c1Oc1ccccc1`, the inhibition is 3.77% in experiment [1] and 10.3% in experiment [2].

As to `CCCCCCC(=O)NNC(=O)CC(=O)Nc1ccccc1C(=O)O`, the inhibition is 4.52% in experiment [1] and -10.2% in experiment [2].

`CCC(=O)N1CCN(c2ccnc3cc(Cl)ccc23)CC1`: the inhibition was 29.1% in experiment [1] and 9.02% in experiment [2].

As to `CCOc1ccc(/C=N/OCC(=O)NCc2ccc3c(c2)OCO3)cc1OC`, the inhibition in experiment [1] is -12.6%; in experiment [2], -5.41%.

Turning to `Cc1ccc(CNC(=O)c2ccc3c(=O)c(O)c(-c4ccc(C)cc4)[nH]c3c2)cc1`, the inhibition in experiment [1] was 28.5%; in experiment [2] it was 8.89%.

For the compound `COc1ccc(C(=O)Cn2nc(CNc3ccc(Br)cc3)[n+]3c2CCCCC3)cc1`, the values for the inhibition in experiment [1] and in experiment [2] were -7.02% and 3.2%, respectively.

With `Cc1ccccc1OCc1n(CC(=O)OC2CC(C)CCC2C(C)C)c2ccccc2[n+]1C` (stereo not given), the figures for the inhibition in experiment [1] and in experiment [2] were 13% and 22.8%, respectively.

`COc1c(Cl)cc(Cl)cc1/C=C/C(=O)c1ccc(NC(=O)c2cccs2)cc1`: the inhibition in experiment [1] was 48.7% (active); in experiment [2], 26.6%.

With `COc1cccc(NC(=O)CN(C)C(=O)/C=C/c2cn(-c3ccccc3)nc2-c2ccc(OC)c(OC)c2)c1`, the inhibition was 1.39% in experiment [1] and -9.23% in experiment [2].

Take `Cc1ccc(NC(=O)C2CCN(c3ncnc4c3nc3n4CCCCC3)CC2)cc1Cl`: the inhibition in experiment [1] is -20.6%; in experiment [2] it was -3.54%.

As for `CCN(CC(=O)Nc1ccc(OC)cc1)C(=O)CSCC(=O)Nc1cc(C)on1`, the values for the inhibition in experiment [1] and in experiment [2] were 5.34% and 5.42%, respectively.

On to `COc1cc2c(C#N)c(N3CCOCC3)nc(N)c2c(N)n1`, for which the inhibition in experiment [1] is -5.11%; in experiment [2] it was 0.07%.

Turning to `Cc1ccc(C(=O)C[n+]2ccc(Cc3ccccc3)cc2)cc1`, the inhibition is -4.6% in experiment [1] and 14.8% in experiment [2].

`CC(C)NC(=O)N(C)C[C@H]1Oc2ccc(NS(=O)(=O)c3ccc(Cl)cc3)cc2CC(=O)N([C@@H](C)CO)C[C@@H]1C`: the inhibition is 5.62% in experiment [1] and -1.86% in experiment [2].

Turning to `Nc1nc(NCc2ccco2)nc(N2CCCCCC2)c1[N+](=O)[O-]`, the results for the inhibition in experiment [1] and in experiment [2] were -0.71% and 18%, respectively.

For the compound `Cc1ccc2[nH]c(C(=O)N/N=C/c3ccccc3O)c(C)c2c1`, the inhibition was 65.9% (active) in experiment [1] and 67.7% (active) in experiment [2].

Take `COc1ccc(CN2C(=O)c3cccnc3C2=O)cc1S(=O)(=O)NCc1ccccc1`: the inhibition in experiment [1] was 8.01%; in experiment [2], -6.65%.

For `COc1ccc(-c2nc(CSCC(=O)NCc3ccco3)c(C)o2)cc1`, the inhibition in experiment [1] was 42.1%; in experiment [2], -11.2%.

On to `Cc1ncoc1C(=O)NC1CCCc2c1cnn2-c1ccc(C(C)(C)C)cc1` (stereo not given), for which the inhibition in experiment [1] was -0.26%; in experiment [2], 41.8% (active).

As to `Cc1cccc(NC(=O)c2cnn(C)c2)c1C`, the inhibition in experiment [1] is -2.28%; in experiment [2], -8.45%.

Take `CCc1ccc([C@@H]2CC(=O)[C@@H]3CN(S(=O)(=O)c4ccccc4C)[C@H](c4ccc(Cl)cc4)C[C@@H]3N2S(=O)(=O)c2ccc(C)cc2)cc1`: the inhibition in experiment [1] was 15.5%; in experiment [2] it was 4.71%.

Take `CCC(C)(CC(=O)O)CC(=O)Nc1cc(C(F)(F)F)cc(C(F)(F)F)c1` (stereo not given): the inhibition in experiment [1] was 9.02%; in experiment [2] it was -3.88%.

Turning to `COc1ccc(-n2c(-c3ccc(Br)cc3)c[n+]3c2CCCCC3)cc1`, the inhibition in experiment [1] is -0.37%; in experiment [2], 16.2%.

On to `CCC(=O)NC(c1cccs1)c1ccc2cccnc2c1O` (stereo not given), for which the inhibition in experiment [1] was 33.1%; in experiment [2], 25.9%.

In the case of `COc1cc(/C=C/c2cc(C(F)(F)F)[nH]c(=O)n2)cc(OC)c1OC`, the inhibition in experiment [1] is 16.9%; in experiment [2] it was 40.6% (active).

For the compound `O=C(Nc1nc(-c2ccc3c(c2)OCCO3)cs1)c1ccc(S(=O)(=O)N2CCCCC2)cc1`, the inhibition was -0.44% in experiment [1] and 32.6% (active) in experiment [2].

`Cc1cccc(NC(=O)c2cc(-c3cccnc3)nc3c(C)cccc23)n1`: the results for the inhibition in experiment [1] and in experiment [2] were 7.37% and 1.11%, respectively.

Regarding `Cc1ccc(N/C(N)=N/c2nc(C)cc(C)n2)cc1`, the inhibition was -9.39% in experiment [1] and -6.71% in experiment [2].

As to `COC(=O)c1ccccc1-c1ccc(C(c2c(C)[nH][nH]c2=O)c2c(C)[nH][nH]c2=O)o1`, the inhibition is 22.8% in experiment [1] and -7.34% in experiment [2].

For the compound `COC(=O)N/N=C/c1cn(Cc2ccc(Cl)cc2Cl)c2ccccc12`, the inhibition is 18.6% in experiment [1] and 0.26% in experiment [2].

Turning to `CC(C(=O)c1ccc(-c2ccccc2)cc1)[n+]1ccccc1` (stereo not given), the inhibition in experiment [1] was 5.63%; in experiment [2], 19.5%.

In the case of `CCC1C(=O)NCCN1C(=O)c1ccc2nc(Cc3ccc(OC)cc3)oc2c1` (stereo not given), the inhibition in experiment [1] is -2.02%; in experiment [2], -0.9%.

Regarding `CCOc1ccc(CNC(=O)C2Cc3cc(S(=O)(=O)N4CCCC4)ccc3N2C(C)=O)cc1` (stereo not given), the inhibition is 4.56% in experiment [1] and 8.25% in experiment [2].

On to `CC(C)[C@@H]1CC[C@@H](C)C[C@H]1OC(=O)C[n+]1cc(-c2ccc(Cl)cc2)n2c1CCCCC2`, for which the inhibition in experiment [1] was 10.3%; in experiment [2], 20.6%.

With `CC[N+](CC)(CC)CCOc1ccc(/C=C/c2ccccc2)cc1`, the inhibition is 3.27% in experiment [1] and 5.91% in experiment [2].

Turning to `CCN(CC)CCCNc1nc2cc(OC)c(OC)cc2c2nc(-c3cccnc3)nn12`, the results for the inhibition in experiment [1] and in experiment [2] were -30.7% and 39.4% (active), respectively.

Regarding `COc1ccc(CN(Cc2cccn2C)S(=O)(=O)c2ccc(C)cc2)cc1`, the results for the inhibition in experiment [1] and in experiment [2] were 1.22% and -4.15%, respectively.

Regarding `CCCn1c(C)cc(C(=O)COc2ccc(C)nc2[N+](=O)[O-])c1C`, the inhibition in experiment [1] is 11.3%; in experiment [2], 6.56%.

Regarding `COc1ccc(-n2c(C)cc(C(=O)COc3ccc(C)nc3[N+](=O)[O-])c2C)cc1`, the inhibition in experiment [1] is 14.4%; in experiment [2], 10.7%.

In the case of `O=c1c2ccccc2cnn1CCOc1ccccc1`, the figures for the inhibition in experiment [1] and in experiment [2] were -15.3% and -21.5%, respectively.

As to `COc1ccccc1N(CC(=O)N/N=C/c1c(O)ccc2ccccc12)S(C)(=O)=O`, the inhibition in experiment [1] was 34.2%; in experiment [2] it was 41.2% (active).

In the case of `COC(=O)Cc1[nH]n(-c2nc3ccccc3s2)c(=O)c1C(C)=Nc1ccc(C)cc1`, the inhibition is 90.5% (active) in experiment [1] and 87.1% (active) in experiment [2].

For `O=C1c2cccc(NCCNCCO)c2C(=O)c2cccc(NCCNCCO)c21`, the inhibition in experiment [1] was -30.9%; in experiment [2] it was 37.6% (active).

For `COc1ccc(-c2ncncc2-c2ccc(Cl)cc2)c(O)c1`, the inhibition is 25.1% in experiment [1] and 22.8% in experiment [2].

For `Cc1ccc(C2(c3ccc(C)cc3)CC2C(=O)Nc2ccc([N+](=O)[O-])cc2O)cc1` (stereo not given), the inhibition in experiment [1] is 11.3%; in experiment [2] it was 19.4%.

Consider `CN(C)CCCOc1ccc2c(c1)Sc1ccccc1CC2=O`, for which the inhibition in experiment [1] was -10.4%; in experiment [2], -4.19%.

As to `O=C(NC1CCCC1)c1cc(COc2ccc3ncccc3c2)on1`, the inhibition was 19.7% in experiment [1] and 43.3% (active) in experiment [2].

In the case of `Cn1ncc2c(O/N=C(\N)c3ccc(C(F)(F)F)cc3)ncnc21`, the inhibition in experiment [1] is -12.9%; in experiment [2] it was 1.06%.

For the compound `CN(C)S(=O)(=O)c1ccc(N2CCN(S(=O)(=O)c3ccc(F)cc3)CC2)c(Cl)c1`, the inhibition in experiment [1] is 41.9%; in experiment [2], 28.5%.

As for `NC(=O)CC(NC(=O)c1cccc(Br)c1)c1ccc(NC2CCN(Cc3ccccc3)CC2)c([N+](=O)[O-])c1` (stereo not given), the inhibition was -3.11% in experiment [1] and -4.06% in experiment [2].

With `OCCNCCOc1ccc(Cl)c(Cl)c1`, the inhibition in experiment [1] was 5.72%; in experiment [2], 2.08%.

Turning to `COC(=O)c1c(NC(=O)c2ccccc2)sc(C(N)=O)c1C`, the inhibition was 26.7% in experiment [1] and 55.4% (active) in experiment [2].

As for `Cc1cc(SCC(=O)N/N=C/c2ccc(O)cc2O)c(C)cc1Br`, the results for the inhibition in experiment [1] and in experiment [2] were 20.6% and 23.2%, respectively.

`O=C(Nc1ccc(Oc2cccnc2)nc1)c1ccc(C(F)(F)F)cc1`: the inhibition in experiment [1] was 17.2%; in experiment [2], 37.1% (active).

Take `O=C(NNC1=Nc2ccccc2SC1)c1ccc(Cl)cc1`: the inhibition in experiment [1] is 24.6%; in experiment [2] it was 5.18%.

With `CCC(O)CC(C(=O)NNc1ccccc1)C(=O)NNc1ccccc1` (stereo not given), the inhibition in experiment [1] was -2.21%; in experiment [2], 11.1%.

Take `Cc1cccc(N2C(=O)c3cccnc3C2=O)c1`: the inhibition in experiment [1] was 3.71%; in experiment [2] it was -4.38%.

`COc1ccccc1OCC(=O)NNC(=O)C1CCN(c2ncnc3sc(C)c(C)c23)CC1`: the inhibition in experiment [1] was 3.67%; in experiment [2], 0.76%.

On to `COc1cccc(C(=O)CC(=O)C(=O)Nc2cccc([N+](=O)[O-])c2C)c1`, for which the inhibition was -3.08% in experiment [1] and -1.84% in experiment [2].

The record behind these values is PubChem BioAssay.
